Bioassay records (PubChem)
GPR151 ag – activates the human receptor GPR151 | PathHunter beta-arrestin GPR151 cells, luminescence | activation, % at 11.2 µM | 650,000 compounds, 1% hits | AID 1508602; in the data active = activation above about 4.9%
MITF inh – blocks human microphthalmia-associated transcription factor | AID 1259374 | 650,000 compounds, 0.91% hits | AlphaScreen MITF homodimerization, bead proximity signal | inhibition, % at 2.6 µM; in the data active = inhibition above about 50%
TEAD-YAP inh – TEAD-YAP interaction inhibition. HEK-TIYL cells, TEAD-Gal4/YAP UAS-luciferase luminescence. inhibition, % at 9.12 µM. 640,000 compounds, 1.4% hits; in the data active = inhibition above about 32%
FBW7 activator – activators of human E3 ligase FBW7; Q969H0; AlphaScreen FBW7–phospho-cyclin E peptide binding, activator screen; normalized activity (activation), % at 26.1 µM; 650,000 compounds, 0.13% hits; AID 1259310; in the data active = normalized activity above about 1.9%;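 note: purified mutant Fbw7 with reduced substrate affinity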
Target sequence (Q969H0 whole entry, looked up): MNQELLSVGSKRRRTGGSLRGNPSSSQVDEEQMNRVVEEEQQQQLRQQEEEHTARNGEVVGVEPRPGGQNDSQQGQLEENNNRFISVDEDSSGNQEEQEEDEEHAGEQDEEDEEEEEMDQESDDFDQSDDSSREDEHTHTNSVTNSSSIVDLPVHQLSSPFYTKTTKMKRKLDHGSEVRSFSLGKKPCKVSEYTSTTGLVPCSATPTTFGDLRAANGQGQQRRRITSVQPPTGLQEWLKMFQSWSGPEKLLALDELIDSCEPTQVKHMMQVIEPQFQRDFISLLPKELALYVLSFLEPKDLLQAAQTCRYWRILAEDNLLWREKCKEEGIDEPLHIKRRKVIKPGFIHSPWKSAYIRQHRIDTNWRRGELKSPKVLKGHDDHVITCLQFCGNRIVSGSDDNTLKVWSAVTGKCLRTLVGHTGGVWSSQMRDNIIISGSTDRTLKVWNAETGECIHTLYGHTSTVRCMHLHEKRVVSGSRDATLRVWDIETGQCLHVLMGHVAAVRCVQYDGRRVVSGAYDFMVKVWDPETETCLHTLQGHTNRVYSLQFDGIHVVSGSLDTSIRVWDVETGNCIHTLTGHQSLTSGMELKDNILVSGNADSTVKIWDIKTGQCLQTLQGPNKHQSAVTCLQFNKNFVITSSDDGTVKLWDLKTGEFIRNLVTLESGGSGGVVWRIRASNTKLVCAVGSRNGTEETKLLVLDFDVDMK
Numbers stand for hits; - = inactive; ! = not active in a repeat. A selection: hits, their analogues and other compounds. The true share with any hit is near 3.5%.

SMILES	GPR151 ag	MITF inh	TEAD-YAP inh	FBW7 activator
O=C(Nc1ccc2oc(-c3ccccc3)nc2c1)c1cc([N+](=O)[O-])ccc1Br	-	-	36	-
COc1ccc(-n2ncc3c(N4CCN(c5ccccc5)CC4)ncnc32)cc1	-	-	-	-
CCCn1c2ccccc2c2nc3cc(OC)c(OC)cc3nc21	-	-	-	3.7
CN(c1ccc(Cl)cc1)S(=O)(=O)c1ccc2[nH]cc(C(=O)NC3CCCC3)c(=O)c2c1	-	-	-	-
Cc1ccc(C(=O)O/N=C(\N)c2ccccn2)c(C)c1	-	-	90	-
CC(C)(C)c1ccc(OCCCN2C(=O)C(=O)c3ccccc32)cc1	-	-	-	-
O=c1cc(CNCc2cccs2)c2cc3c(cc2o1)CCC3	-	-	45	-
CS(=O)(=O)N1N=C(c2ccc(Br)cc2)CC1c1cc2ccccc2nc1Cl (stereo not given)	-	-	-	-
CCOC(=O)C1=C(C)NC2=C(C(=O)CC(c3cccs3)C2)C1c1cccs1 (stereo not given)	-	-	51!	-
COc1cc(OC)cc(C(=O)NC(=S)Nc2ccccc2OC)c1	-	-	-	-
COCCNC(=O)CN(C(=O)c1snc(C(N)=O)c1N)c1ccc(C(C)C)cc1	-	-	-	-
CCOC(=O)N1CCN(c2c(NCc3ccc(F)cc3)c(=O)c2=O)CC1	-	-	55	-
CCCCn1c(CNC(=O)c2ccc(C)c([N+](=O)[O-])c2)nnc1SC(C)C(=O)Nc1sc2c(c1C(=O)OCC)CCC2 (stereo not given)	-	-	-	-
COCCOC(=O)C1=C(C)NC2=C(C(=O)CC(c3cccs3)C2)C1c1ccc(F)cc1 (stereo not given)	-	-	36!	-
COc1cc(Br)cc(/C=N/NC(=O)c2ccccc2)c1O	-	-	71	-
CN(C)CCNc1nc(Cc2ccccc2)nc2sc3c(c12)CCCC3	-	-	-	-
Cc1oc2cc(OS(C)(=O)=O)ccc2c(=O)c1-c1ccc(Br)cc1	-	-	34	-
CCn1nc(C(=O)Nc2nc3c(Cl)c(Cl)ccc3s2)cc1C	-	-	-	-
COc1ccc(CCNC(=O)c2cc(-c3cccc(OC)c3)nc3ccccc23)cc1	-	-	-	-
CC(O)C12c3ccccc3C(c3ccccc31)C1C(=O)N(c3ccccc3F)C(=O)C12 (stereo not given)	-	-	-	2.2
COC(=O)c1cn[nH]c1NC(=S)Nc1c(C)cccc1C	-	-	-	-
Cc1nnc(SCC(=O)O)n1/N=C/c1ccc2c(c1)OCO2	-	-	-	-
CC(=O)c1ccccc1-c1ccc2c(-c3ccc(N4CCNCC4)cc3)[nH]nc2n1	-	-	-	-
Nc1ccc(-c2nc3ccc(N)cc3[nH]2)cc1	-	-	-	-
COC(=O)[C@@H]1CCCN1Cc1c(C(=O)N2CCOCC2)nc2c(C)cccn12	-	-	-	-
SMILES	GPR151 ag	MITF inh	TEAD-YAP inh	FBW7 activator
COc1ccc(Nc2nc(-c3ccccn3)cs2)cc1	-	-	43	-
Cc1ccc(C2CC(C(F)(F)F)n3ncc(C(=O)Nc4cccc(C)c4C)c3N2)cc1 (stereo not given)	-	-	-	-
CCOc1cc(C2C(C#N)=C(N)Oc3c2ccc2ccccc32)cc(Br)c1O (stereo not given)	-	-	65	-
CCOC(=O)C1=C(C)NC2=C(C(=O)CC(c3cccs3)C2)C1c1ccc(C)s1 (stereo not given)	-	-	-	-
CC(C)C(=O)Nc1cccc(C(=O)Nc2cccc(O)c2)c1	-	-	59	-
Cc1cccnc1CN1CCN(c2nc3nonc3nc2N2CCCCCC2)CC1	-	-	-	-
Cc1cc(C(F)(F)F)nc(SCc2ccc(C(=O)NNC(=O)c3ccccc3C)o2)n1	-	-	38.0	-
COc1cccc(C(=O)Nc2sc3c(c2C(N)=O)CCC3)c1	-	-	-	-
COc1cccc(C(=O)N2CCN(Cc3cc(OC)ccc3OC)CC2)c1	-	-	-	-
COc1ccc2c(c1)C1(SC(NC(C)=O)=NN1C(C)=O)C(=O)N2Cc1ccccc1 (stereo not given)	-	-	-	-
Cc1ccc2c(c1)Oc1ccc(NC(=O)CCCl)cc1C(=O)N2	-	-	33	-
Cc1csc(SCC(=O)c2cc(C)n(Cc3cccs3)c2C)n1	-	-	59.2	-
C=CC1=C(C)C2=CC3=NC(=C(CC(=O)[O-])C4=NC(=C(C)C4=C([O-])[O-])C=c4[n-]c(c(C)c4CC)=CC1=N2)C(CCC(=O)[O-])C3C.C=CC1=C(C)C2=CC3=NC(=C(CC(=O)[O-])C4=NC(=C(C)C4=C([O-])[O-])C=c4[n-]c(c(C)c4CC)=CC1=N2)C(CCC(=O)[O-])C3C.[Cu+2].[Na+].[Na+].[Na+] (stereo not given)	-	60.3	-	-
COC(=O)c1ccc(NC(=O)C(C)N(c2ccc(C)c(C)c2)S(C)(=O)=O)cc1 (stereo not given)	-	-	-	-
c1ccc(-n2cnc3c(NCc4nc5ccccc5[nH]4)nc(N4CCN(Cc5ccc6c(c5)OCO6)CC4)nc32)cc1	-	-	71.0	-
CCOC(=O)c1ccc(Nc2ccc([N+](=O)[O-])c3nonc23)cc1	-	-	-	1.9
O=C(Nc1ccc(Cl)c(Cl)c1)c1ccc(F)c(S(=O)(=O)N2CCN(C3CCCCC3)CC2)c1	-	-	-	-
Oc1ccc(CCNc2ccnc(Nc3ccc(-n4ccnc4)cc3)n2)cc1	-	-	43.4	-
COc1ccc(C(=O)N2CCN(Cc3ccc(SC)cc3)CC2)cc1OC	-	-	45	-
c1cnc(Nc2nc(NC3CC3)c3ncn(-c4ccsc4)c3n2)cn1	-	-	34	-
CCOC(=O)c1c(C)[nH]c(C(=O)CSc2nccn2C)c1C	-	-	86.8	-
O=C(NCCCn1ccnc1)C(=O)NCC1OCCN1S(=O)(=O)c1ccccc1 (stereo not given)	-	-	-	-
Fc1ccccc1-c1cc(NCCCN2CCOCC2)nc(-c2ccccn2)n1	-	-	37	-
Cc1cc(=O)n2[nH]c(NCc3cccc(Br)c3)nc2n1	-	-	-	-
CCOC(=O)c1ccccc1NC(=O)C(C)N(c1ccc(OCC)cc1)S(C)(=O)=O (stereo not given)	-	-	57.0	-
SMILES	GPR151 ag	MITF inh	TEAD-YAP inh	FBW7 activator
O=C(COc1ccccc1-c1ccccc1)N/N=C/c1ccncc1	-	-	51.7	-
COc1ccc(-c2cc(CC(=O)NCc3ccc(Cl)cc3)no2)cc1OC	-	-	47	-
COc1cccc([C@@H]2Nc3ccc(C(C)=O)cc3[C@@H]3C=CC[C@@H]32)c1OC	-	-	-	-
COc1ccc(OCCCCCNCCO)cc1	-	-	-	-
CC(C)(C)n1cc(-c2cnc3ccccc3n2)cn1	-	-	78	-
C=CCN1CCN(C(=O)c2cccnc2)C(C(=O)NCc2ccccc2)C1 (stereo not given)	-	-	-	-
Nc1ccc2oc(-c3cc(Cl)ccc3Br)nc2c1	-	-	48	-
Cc1ccc(NSc2ccccc2[N+](=O)[O-])cc1	-	-	56	-
Nc1nnc(SCC(=O)OCC(=O)Nc2ccc(Br)cc2)s1	-	-	-	-
N/C(=N\OC(=O)c1ccc(I)cc1)c1ccncc1	-	-	-	-
Cc1cc(C(=O)CSc2nc3ccccc3[nH]2)c(C)n1CC1CCCO1 (stereo not given)	-	-	40	-
O=C(Nc1ccc(Oc2ccccc2)cc1)c1cccc(-c2csc3ccccc23)n1	-	-	-	-
O=C(Nc1nnc(COc2ccccc2)o1)c1ccccc1	-	-	-	-
